Experimental data as given in PubChem BioAssay (Tox21).
Results filed as inconclusive are left out. Active and inactive are the calls of the source. Unless noted, calls come from the whole dose curve; as a rule, active = well fitted curve in the direction sought with a large enough effect in the repeat runs; inconclusive = weak or mixed curves; inactive = no such curve, though single readings can be large; an effect the other way counts as inactive or inconclusive.

Assays:
[1] = qHTS assay to identify small molecule HDAC inhibitors (AID 1259364); note: nearly all actives have a fitted effect of over 45% in size; note: potency is the fitted concentration of half-maximal effect; for activity change, negative = inhibition: top concentration of the series differs between compounds
Procedure, shortened: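 Wild-type HCT-116 cells were plated overnight, exposed to compounds for 2 h at 37 °C, then given HDAC-Glo class I/II luminogenic reagent for 30 min at room temperature before luminescence was read.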

[2] = qHTS assay to identify small molecule HDAC inhibitors - cell viability counter screen (AID 1259365); note: series mostly up to about 92 µM; nearly all actives have a fitted effect of over 50% in size
Procedure, shortened: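 To flag cytotoxic hits, 1,500 wild-type HCT-116 cells per well, plated the day before, receive test compounds for 2hr at 37 C before CellTiter-Glo reagent and a luminescence read.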

[3] = qHTS assay to identify small molecule agonists of the sonic hedgehog signaling (Shh) pathway - cell viability counter screen (AID 1259366); note: nearly all actives have a fitted effect of over 50% in size
Procedure, shortened: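 Fluorescence from CellTiter-Fluor reports live cells in this counter screen. NIH/3T3-derived Gli1-Luc reporter cells receive test compounds for 24hr at 37C; reagent goes in at 23hr.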

[4] = qHTS assay to identify small molecule antagonists of the sonic hedgehog signaling (Shh) pathway - cell viability counter screen (AID 1259367); note: nearly all actives have a fitted effect of over 55% in size
Procedure, shortened: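 Seed 3T3 Gli1-Luc cells at 2,000 per well; incubate 4 hr; add compound in DMSO, then conditioned medium; incubate at 37C with 5% CO2; add CellTiter-Fluor after 23 hr; read fluorescence 1 hr later.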

[5] = qHTS assay to identify small molecule agonists of the sonic hedgehog signaling (Shh) pathway (AID 1259368; calls by dose curve; note: series mostly up to about 92 µM; nearly all actives have a fitted effect of over 15% in size)
Procedure, shortened: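 NIH/3T3-derived 3T3Gli1-Luc cells carrying a stably integrated Gli1 response element–firefly luciferase reporter were plated, left 4 hr at 37 C, then given compounds in DMSO for 24 hr. Luminescence was read 30 min after adding luciferase reagent.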

[6] = qHTS assay to identify small molecule antagonists of the sonic hedgehog signaling (Shh) pathway (AID 1259369; calls by dose curve; note: nearly all actives have a fitted effect of over 45% in size; note: potency is the fitted concentration of half-maximal effect)
Procedure, shortened: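 NIH/3T3-derived 3T3Gli1-Luc cells with stably integrated Gli1-Luc reporter were preincubated 4hr at 37 C, then given compounds in DMSO plus Shh conditioned medium and incubated 24hr. Firefly luciferase luminescence read after 30min reagent at room temperature.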

[7] = target: Estrogen receptor beta (Homo sapiens) (UniProt Q92731); test: qHTS assay to identify small molecule agonists of the estrogen receptor beta (ER-beta) signaling pathway (AID 1259377; active = well fitted activation curve with a large enough effect in the signal ratio in the repeat runs, not every such curve was filed as active; the % refers to the signal ratio)
Chain of Estrogen receptor beta (Homo sapiens) (Q92731 whole entry, looked up): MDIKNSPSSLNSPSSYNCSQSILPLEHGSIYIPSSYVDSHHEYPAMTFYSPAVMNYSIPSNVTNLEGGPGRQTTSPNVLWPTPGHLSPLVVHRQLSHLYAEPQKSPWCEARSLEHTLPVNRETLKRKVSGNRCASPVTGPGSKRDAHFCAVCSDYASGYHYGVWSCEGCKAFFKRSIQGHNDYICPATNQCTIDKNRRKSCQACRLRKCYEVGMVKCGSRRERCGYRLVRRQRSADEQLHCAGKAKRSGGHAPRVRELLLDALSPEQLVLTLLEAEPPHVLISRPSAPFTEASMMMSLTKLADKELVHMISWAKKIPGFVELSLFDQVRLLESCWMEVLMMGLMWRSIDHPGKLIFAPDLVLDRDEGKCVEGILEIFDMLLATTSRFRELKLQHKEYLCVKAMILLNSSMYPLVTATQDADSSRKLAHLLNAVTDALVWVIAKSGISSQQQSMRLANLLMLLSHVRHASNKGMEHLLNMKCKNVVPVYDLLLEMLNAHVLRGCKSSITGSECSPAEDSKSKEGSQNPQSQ
Procedure, shortened: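 Screening used GripTite ER-beta-UAS-bla cells held in 2% charcoal-stripped FBS medium. After overnight (16 hr) compound incubation at 37C, beta-lactamase activity was detected with a FRET substrate by fluorescence.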

[8] = qHTS assay to identify small molecule agonists of the androgen receptor (AR) signaling pathway in the presence of an antagonist - cell viability counter screen (AID 1259379); note: series mostly up to about 92 µM; nearly all actives have a fitted effect of over 25% in size
Procedure, shortened: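 MDA-kb2 human breast carcinoma cells (stable MMTV-luciferase, AR/GR responsive) were seeded 3,000 cells/well, pre-incubated 5 hr at 37C without CO2, then given 3.0uM nilutamide and compounds at 15 concentrations for 16 hr. Viability was read by CellTiter-Fluor fluorescence.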

[9] = target: Androgen receptor (Homo sapiens) (UniProt P10275); test: qHTS assay to identify small molecule agonists of the androgen receptor (AR) signaling pathway in the presence of an antagonist (AID 1259381; calls by dose curve; note: nearly all actives have a fitted effect of over 15% in size; note: potency is the fitted concentration of half-maximal effect)
Chain of Androgen receptor (Homo sapiens) (P10275 whole entry, looked up): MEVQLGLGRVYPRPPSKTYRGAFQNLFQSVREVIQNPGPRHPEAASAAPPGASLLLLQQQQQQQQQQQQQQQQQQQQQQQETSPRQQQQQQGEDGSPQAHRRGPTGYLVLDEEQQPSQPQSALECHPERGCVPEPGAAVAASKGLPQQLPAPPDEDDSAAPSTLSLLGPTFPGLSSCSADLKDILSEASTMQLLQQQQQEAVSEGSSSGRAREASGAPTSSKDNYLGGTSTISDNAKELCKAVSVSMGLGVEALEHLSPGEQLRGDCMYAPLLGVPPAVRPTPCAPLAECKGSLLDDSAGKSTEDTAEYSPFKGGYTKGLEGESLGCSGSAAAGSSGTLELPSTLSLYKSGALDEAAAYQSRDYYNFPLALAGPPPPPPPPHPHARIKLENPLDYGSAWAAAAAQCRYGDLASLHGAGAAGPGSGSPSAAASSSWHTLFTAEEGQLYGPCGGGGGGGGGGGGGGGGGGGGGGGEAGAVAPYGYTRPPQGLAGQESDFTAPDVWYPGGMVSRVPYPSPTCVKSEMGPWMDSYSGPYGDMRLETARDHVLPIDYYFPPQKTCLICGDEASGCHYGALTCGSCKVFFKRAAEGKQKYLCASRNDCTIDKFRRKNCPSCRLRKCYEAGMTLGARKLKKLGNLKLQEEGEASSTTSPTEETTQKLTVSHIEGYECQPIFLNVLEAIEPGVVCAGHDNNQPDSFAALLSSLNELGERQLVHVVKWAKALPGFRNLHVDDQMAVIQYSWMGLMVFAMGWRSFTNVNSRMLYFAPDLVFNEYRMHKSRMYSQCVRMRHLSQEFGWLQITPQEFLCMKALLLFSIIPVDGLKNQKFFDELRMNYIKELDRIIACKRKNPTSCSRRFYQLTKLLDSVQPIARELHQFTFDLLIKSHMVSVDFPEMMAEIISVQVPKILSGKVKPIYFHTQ
Procedure, shortened: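 MDA-kb2 human breast carcinoma cells carrying an MMTV-luciferase reporter (AR- and GR-responsive) were treated with compounds at 15 concentrations plus 3.0uM final nilutamide for 16hr at 37C without CO2; luminescence was read after ONE-Glo addition.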

[10] = qHTS assay to identify small molecule antagonists of the estrogen receptor beta (ER-beta) signaling pathway - cell viability counter screen (AID 1259382); note: series mostly up to about 92 µM; nearly all actives have a fitted effect of over 55% in size
Procedure, shortened: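 ER-beta-UAS-bla HEK293T cells (2,000/well, 2% charcoal-stripped FBS) were pre-incubated 6 hr at 37C, then given compound plus 1nM final 17-beta-estradiol for 16 hr. Viability was read in the same wells by CellTiter-Glo luminescence after 30 min at room temperature.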

[11] = target: Estrogen receptor (Homo sapiens) (UniProt P03372); test: qHTS assay to identify small molecule agonists of the estrogen receptor alpha (ER-alpha) signaling pathway in the presence of an antagonist (AID 1259383; calls by dose curve; note: top concentration of the series differs between compounds; nearly all actives have a fitted effect of over 15% in size)
Chain of Estrogen receptor (Homo sapiens) (P03372 whole entry, looked up): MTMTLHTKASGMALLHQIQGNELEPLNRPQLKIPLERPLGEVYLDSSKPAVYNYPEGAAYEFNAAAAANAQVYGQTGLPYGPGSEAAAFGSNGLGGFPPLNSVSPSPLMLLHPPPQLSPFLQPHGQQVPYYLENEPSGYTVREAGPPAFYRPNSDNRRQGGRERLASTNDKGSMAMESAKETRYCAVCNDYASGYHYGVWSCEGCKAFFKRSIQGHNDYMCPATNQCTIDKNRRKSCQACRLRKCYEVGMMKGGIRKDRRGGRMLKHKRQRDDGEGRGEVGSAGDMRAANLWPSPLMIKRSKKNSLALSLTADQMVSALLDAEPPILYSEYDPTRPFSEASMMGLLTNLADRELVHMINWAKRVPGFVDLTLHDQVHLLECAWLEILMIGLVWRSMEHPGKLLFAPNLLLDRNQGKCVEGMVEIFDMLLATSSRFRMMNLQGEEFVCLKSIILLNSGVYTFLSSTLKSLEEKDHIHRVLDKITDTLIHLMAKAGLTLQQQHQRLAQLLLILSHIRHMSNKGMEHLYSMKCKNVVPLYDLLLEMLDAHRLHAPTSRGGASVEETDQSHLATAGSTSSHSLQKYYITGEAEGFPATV
Procedure, shortened: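 VM7Luc4E2 cells (endogenous full-length ER-alpha, 4×ERE-luciferase) were precultured 5 days in phenol red-free medium with 10% charcoal-stripped FBS, given 10.0nM ICI-182,780 (final), then treated with compounds at 15 concentrations for 22hr at 37C; luminescence read with ONE-Glo.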

[12] = qHTS assay to identify small molecule agonists or antagonists of the thyroid stimulating hormone receptor (TSHR) signaling pathway - wild type cell line counter screen (AID 1259384; calls by dose curve)
Procedure, shortened: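 Wild-type Hek293 cells, 800/well, 18 h at 37C, then compound with Ro20-1724 for 30 min RT. cAMP by HTRF (cAMP-d2/anti-cAMP cryptate), 1 h RT, fluorescence read. 15 concentrations, triplicates.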

[13] = target: Thyrotropin receptor (Homo sapiens) (UniProt P16473); test: qHTS assay to identify small molecule antagonists of the thyroid stimulating hormone receptor (TSHR) signaling pathway (AID 1259385; calls by dose curve; note: nearly all actives have a fitted effect of over 20% in size)
Chain of Thyrotropin receptor (Homo sapiens) (P16473 whole entry, looked up): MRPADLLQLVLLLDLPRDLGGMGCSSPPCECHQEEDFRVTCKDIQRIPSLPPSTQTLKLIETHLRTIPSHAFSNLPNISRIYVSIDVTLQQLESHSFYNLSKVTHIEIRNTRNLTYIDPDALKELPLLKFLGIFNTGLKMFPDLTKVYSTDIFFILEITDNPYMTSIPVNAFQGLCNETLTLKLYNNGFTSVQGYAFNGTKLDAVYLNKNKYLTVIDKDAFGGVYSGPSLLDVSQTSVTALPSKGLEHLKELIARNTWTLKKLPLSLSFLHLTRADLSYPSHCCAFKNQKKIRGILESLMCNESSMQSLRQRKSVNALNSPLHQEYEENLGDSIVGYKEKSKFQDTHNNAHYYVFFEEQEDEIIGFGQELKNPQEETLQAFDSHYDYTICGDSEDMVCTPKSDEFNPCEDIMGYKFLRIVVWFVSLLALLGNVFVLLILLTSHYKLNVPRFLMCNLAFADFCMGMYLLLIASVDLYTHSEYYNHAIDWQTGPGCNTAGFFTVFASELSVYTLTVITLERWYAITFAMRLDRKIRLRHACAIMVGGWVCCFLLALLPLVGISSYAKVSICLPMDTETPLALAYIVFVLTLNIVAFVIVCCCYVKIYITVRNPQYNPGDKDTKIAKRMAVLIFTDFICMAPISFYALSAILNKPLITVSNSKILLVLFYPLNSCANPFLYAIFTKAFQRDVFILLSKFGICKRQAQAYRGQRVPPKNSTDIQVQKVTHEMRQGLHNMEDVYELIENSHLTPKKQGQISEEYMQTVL
Procedure, shortened: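 TSHR-HEK293 cells (800/well) plated 18 h, then compounds with Ro20-1724 and TSH at 1.5 ng/mL final, 30 min at room temperature. cAMP quantified by HTRF (cAMP-d2/anti-cAMP-cryptate, 1 h); 15 concentrations in triplicate.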

[14] = qHTS assay to identify small molecule agonists of the estrogen receptor alpha (ER-alpha) signaling pathway in the presence of an antagonist - cell viability counter screen (AID 1259386);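 note: series mostly up to about 92 µM; cells exposed to compounds for 22 h at 37 °C before the viability read; nearly all actives have a fitted effect of over 30% in size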
Procedure, shortened: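 VM7Luc4E2 cells (endogenous full-length ER-alpha, 4×ERE-luciferase) were held 5 days in phenol red-free medium with 10% charcoal-stripped FBS, plated, then given 10.0nM ICI-182,780 and compounds at 15 concentrations for 22hr at 37C; viability read by CellTiter-Fluor fluorescence.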

[15] = target: Estrogen receptor beta (Homo sapiens) (UniProt Q92731); test: qHTS assay to identify small molecule antagonists of the estrogen receptor beta (ER-beta) signaling pathway (AID 1259378; active = well fitted inhibition curve with a large enough effect in the signal ratio in the repeat runs, not every such curve was filed as active; the % refers to the signal ratio)
Procedure, shortened: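 ER-beta-UAS-bla HEK293T cells in 2% charcoal-stripped FBS medium treated with compound plus 1nM final 17-beta-estradiol for 16 hr at 37C. Beta-lactamase reporter read by FRET substrate fluorescence after 2 hours at room temperature.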

[16] = qHTS assay to identify small molecule agonists of the estrogen receptor beta (ER-beta) signaling pathway - cell viability counter screen (AID 1259380); note: nearly all actives have a fitted effect of over 30% in size
Procedure, shortened: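 ER-beta-UAS-bla HEK293T cells in medium with 2% charcoal-stripped FBS were preincubated 6 hr at 37C, dosed with compound in DMSO for 16 hr, then after the bla read, CellTiter-Glo was added for 30 min at room temperature; luminescence recorded.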

[17] = target: Progesterone receptor (Homo sapiens) (UniProt P06401); test: qHTS assay to identify small molecule agonists of the progesterone receptor (PR) signaling pathway (AID 1346784; calls by dose curve; note: nearly all actives have a fitted effect of over 30% in size)
Chain of Progesterone receptor (Homo sapiens) (P06401 whole entry, looked up): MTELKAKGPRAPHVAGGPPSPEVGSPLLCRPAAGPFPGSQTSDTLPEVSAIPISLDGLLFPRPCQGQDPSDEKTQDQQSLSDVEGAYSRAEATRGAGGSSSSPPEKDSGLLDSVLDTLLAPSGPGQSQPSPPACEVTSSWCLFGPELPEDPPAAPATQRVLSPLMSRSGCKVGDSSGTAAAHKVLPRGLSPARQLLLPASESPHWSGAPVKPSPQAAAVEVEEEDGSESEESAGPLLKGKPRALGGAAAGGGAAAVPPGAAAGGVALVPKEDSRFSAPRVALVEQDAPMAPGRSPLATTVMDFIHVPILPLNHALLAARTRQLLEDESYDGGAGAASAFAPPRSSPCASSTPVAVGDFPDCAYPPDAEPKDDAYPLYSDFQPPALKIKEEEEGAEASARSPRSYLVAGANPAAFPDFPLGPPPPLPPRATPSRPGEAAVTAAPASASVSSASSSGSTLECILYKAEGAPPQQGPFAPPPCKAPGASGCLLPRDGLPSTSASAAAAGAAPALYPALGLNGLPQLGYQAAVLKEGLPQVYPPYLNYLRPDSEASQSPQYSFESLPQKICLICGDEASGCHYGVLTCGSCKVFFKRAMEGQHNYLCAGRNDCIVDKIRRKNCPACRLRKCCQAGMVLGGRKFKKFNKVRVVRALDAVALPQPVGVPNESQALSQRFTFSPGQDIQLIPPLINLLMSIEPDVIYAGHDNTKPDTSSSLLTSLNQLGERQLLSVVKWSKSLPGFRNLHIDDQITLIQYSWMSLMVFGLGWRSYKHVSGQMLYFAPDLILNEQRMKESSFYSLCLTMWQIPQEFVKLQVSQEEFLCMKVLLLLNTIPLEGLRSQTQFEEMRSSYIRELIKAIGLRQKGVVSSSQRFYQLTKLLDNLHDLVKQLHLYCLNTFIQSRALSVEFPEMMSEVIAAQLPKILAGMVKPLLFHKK
Procedure, shortened: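 Seed PR-UAS-bla HEK 293T cells (2% charcoal-stripped FBS), incubate 6 hr at 37C; add compounds in DMSO, 16 hr at 37C; add LiveBLAzer B/G substrate, 2 hr RT; read fluorescence intensity.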

[18] = target: Progesterone receptor (Homo sapiens) (UniProt P06401); test: qHTS assay to identify small molecule antagonists of the progesterone receptor (PR) signaling pathway (AID 1346795; active = well fitted inhibition curve with a large enough effect in the signal ratio in the repeat runs, not every such curve was filed as active; the % refers to the signal ratio)
Procedure, shortened: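 Screening used a GripTite HEK293T line with PR-responsive UAS-beta-lactamase. Cells were challenged with compound in the presence of 1 nM R5020 final for 16 hr at 37C; B/G FRET substrate, 2 hr room temperature, fluorescence.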
% is set by controls: 0 for no effect and ±100 for the full control effect.

O=C(C(=O)c1ccc(Br)cc1)c1ccc(Br)cc1
active: Potency [6] 6.78 µM | Potency [9] 15.2 µM
inactive: activity change, negative = inhibition [1] 4.75% [at 19 µM] | activity change, negative = cytotoxicity [2] -0.456% [at 19 µM] | viability change, negative = cytotoxic [3] 7.56% [at 19 µM] | viability change, negative = cytotoxic [4] -13.1% [at 19 µM] | activity change [5] -0.0641% [at 18.9 µM] | activation [7] 0.63% [at 19 µM] | activity change, negative = cytotoxicity [8] 0.135% [at 19 µM] | activity change, negative = cytotoxicity [10] -2.64% [at 19 µM] | activation [11] 0.308% [at 19 µM] | cAMP activity change [12] 5.87% [at 18.9 µM, stronger effect = higher value] | activity change, negative = inhibition [13] -5.08% [at 19 µM] | activity change, negative = cytotoxicity [14] 0.0353% [at 19 µM]

CCOc1ccc(NC(=O)CC(C)=O)cc1
inactive: outcome [2] | Potency [3] | Potency [4] | outcome [5] | Potency [6] | Potency [7] | Potency [15] | Potency [8] | Potency [16] | Potency [10] | Potency [14] | outcome [17] | Potency [18]

CCCCCCOC(=O)CCC
inactive: Potency [1] | outcome [2] | Potency [3] | Potency [4] | Potency [6] | Potency [7] | Potency [15] | Potency [8] | Potency [16] | Potency [10] | Potency [12] | Potency [13] | Potency [14] | Potency [18]

N#Cc1c(F)cccc1F
inactive: Potency [1] | Potency [3] | Potency [4] | Potency [6] | Potency [8] | Potency [16] | Potency [10] | Potency [12] | Potency [13] | Potency [14] | outcome [17]

O=C1Nc2cc(Cl)ccc2Oc2ccccc21
inactive: Potency [1] | outcome [2] | Potency [3] | Potency [4] | outcome [5] | Potency [6] | Potency [7] | Potency [8] | Potency [16] | Potency [9] | Potency [10] | Potency [11] | Potency [12] | Potency [13] | Potency [14] | outcome [17]

C=CC(=O)OCCOC(=O)CCC(=O)O
inactive: outcome [2] | Potency [3] | outcome [5] | Potency [8] | Potency [16] | Potency [10] | Potency [12] | Potency [13] | Potency [14] | outcome [17] | Potency [18]
active: Potency [6] 61.1 µM

CCCCc1cc2ccccc2c(OCCN(C)C)n1
inactive: Potency [1] | outcome [2] | Potency [3] | Potency [4] | outcome [5] | Potency [8] | Potency [12] | Potency [13] | Potency [14] | outcome [17]

COc1cc(C(C)(C)C)c(O)c(C(C)(C)C)c1
inactive: outcome [2] | Potency [3] | Potency [4] | Potency [6] | Potency [8] | Potency [16] | Potency [10] | Potency [12] | Potency [13] | Potency [14] | outcome [17] | Potency [18]

Cc1ccc(C)o1
inactive: Potency [1] | outcome [2] | Potency [3] | outcome [5] | Potency [6] | Potency [7] | Potency [15] | Potency [8] | Potency [16] | Potency [10] | Potency [12] | Potency [13] | outcome [17] | Potency [18]

O=C(CC(=O)c1ccccc1)c1ccccc1
inactive: outcome [2] | Potency [4] | Potency [6] | Potency [8] | Potency [16] | Potency [10] | Potency [12] | Potency [13] | Potency [14] | outcome [17]
active: Potency [1] 2.93 µM

CC(C)c1cccc(C(C)C)c1NC(=O)NS(=O)(=O)c1cc(C(C)(C)O)co1
inactive: Potency [1] | outcome [2] | Potency [4] | outcome [5] | Potency [6] | Potency [7] | Potency [15] | Potency [8] | Potency [16] | Potency [10] | Potency [13] | Potency [14] | outcome [17] | Potency [18]
